# HCMV antiviral: inhibitors of human cytomegalovirus; hit rate 4.5% among 410,000; activity change, negative = inhibition, % at 57.5 µM; AID 1259415; HFF cells, HCMV-luciferase reporter, 72 h; hits give low values; in the data active = activity change below about -60%; inconclusive = no clear call, values can overlap the other calls; inactive = above about -39%
#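 Compounds were evaluated in HFFs infected with an HCMV luciferase reporter virus (MOI 1 PFU/cell). Luciferase in lysates collected 72 h post infection served as the replication measure.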
# VACV Venus inh: inhibitors of vaccinia virus (Venus reporter); hit rate 0.46% among 330,000; Potency, µM (series often up to 36.5 µM), for inactives: at the top dose activity change, negative = inhibition, hits mostly inhibitors; Vaccinia virus Venus reporter expression, fluorescence; calls by dose curve; tested in A549 cells; also: potency is read from the fitted curve at half-maximal effect; nearly all actives have a fitted effect of over 30% in size
# HCV inh: blocks hepatitis C virus. Potency, µM (titrated, usually from 41.8 µM), inactives show at the top dose activity change, negative = inhibition, hits mostly inhibitors. Huh7.5.1 HCVcc-Cre infection, luciferase reporter, 44 h. hit rate 3.4% among 340,000. AID 651820; also: potency is read from the fitted curve at half-maximal effect
#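 HCVcc-Cre virus at an moi near 0.5 was added right after compound to cells cultured 4 h from seeding (1,000 cells/well). Luciferase activity was determined 44 h later, 15 min after substrate addition at RT.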
# VACV mCherry inh: inhibitors of vaccinia virus infection (mCherry reporter signal); Vaccinia virus mCherry reporter infection, fluorescence; Potency, µM (series often up to 36.5 µM), for the others: top-dose activity change, negative = inhibition, usual class: inhibitors; hit rate 0.63% among 310,000; calls by dose curve; tested in A549 cells; also: potency is read from the fitted curve at half-maximal effect; nearly all actives have a fitted effect of over 35% in size
# FBPA Giardia inh: blocks Giardia fructose-bisphosphate aldolase activity | Potency, µM (top dose mostly 59.6 µM), inactives show at the highest dose activity, negative = inhibition, hits mostly inhibitors | A8B2U2 | AID 2451 | purified Giardia FBPA | hit rate 0.71% among 290,000; also: potency is read from the fitted curve at half-maximal effect; nearly all actives have a fitted effect of over 55% in size
# Target sequence (A8B2U2 whole entry, looked up): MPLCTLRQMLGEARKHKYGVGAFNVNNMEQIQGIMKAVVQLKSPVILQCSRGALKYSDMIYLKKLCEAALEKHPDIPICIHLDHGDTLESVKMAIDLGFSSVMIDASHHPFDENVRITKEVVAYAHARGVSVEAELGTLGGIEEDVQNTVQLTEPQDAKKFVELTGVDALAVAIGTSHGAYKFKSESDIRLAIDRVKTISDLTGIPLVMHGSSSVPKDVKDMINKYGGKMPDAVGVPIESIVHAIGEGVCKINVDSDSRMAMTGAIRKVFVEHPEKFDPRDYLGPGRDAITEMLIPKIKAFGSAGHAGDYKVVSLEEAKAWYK
#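 40 nM FBPA preincubated 10 min at RT with compound (up to 57.5 uM final), then substrate plus GAPDH/TPI/NAD/arsenate coupling and diaphorase/resazurin added. Fluorescence read after 20 min at RT, 525/598 nm.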
# FMDV antiviral: foot and mouth disease virus antiviral activity; FMDV antiviral cell-based qHTS; Potency, µM (series often up to 57.9 µM), for inactives: top-dose activity change, negative = inhibition, most hits filed as inhibitors; hit rate 1.2% among 410,000; AID 1159524; calls by dose curve; tested in HEK293T cells; also: read-out not given here; potency is read from the fitted curve at half-maximal effect; nearly all actives have a fitted effect of over 45% in size
# Active calls of the source: *; i = inactive; ? = inconclusive; . = no result given; + = active, no number; [ ] = dose if it differs, or a comment. The list is not random: actives were taken first. Their share in the collection is about 7.5%. Unless noted, calls follow the shape of the dose curve; as a rule, active = well fitted curve in the direction sought with a large enough effect; inconclusive = small, poorly fitted or top-dose-only effect, or another doubt; inactive = no such curve, though single readings can be large; an effect the other way counts as inactive or inconclusive. % is scaled to controls: 0 for no effect and ±100 for the full control effect.
SMILES,HCMV antiviral,VACV Venus inh,HCV inh,VACV mCherry inh,FBPA Giardia inh,FMDV antiviral
O=C(Oc1cccc(/C=N/Nc2nc(N3CCOCC3)nc(N3CCOCC3)n2)c1)c1ccco1,125.2,-14.4%,1.12µM*,-0.4%,-7.6%,?
Nc1c(C(=O)Nc2ccc(S(=O)(=O)N3CCCC3)cc2)sc2nc3ccc(OC(F)(F)F)cc3cc12,-95.8*,-10.9%,?,-17.6%,4.5%,-1.1%
CC(=O)Nc1ccc(Sc2ncnc3scc(-c4ccccc4)c23)cc1,-25.9,-22.6%,4.3%,-0.8%,2.5%,0.0%
CCCc1nc([N+](=O)[O-])c(S(=O)(=O)c2ccccc2)n1CC(C)C,-92.9*,?,?,?,1.5%,?
COc1cc(-c2n[nH]c3ccnc(-c4cccc(OC(F)(F)F)c4)c23)cc(OC)c1OC,-17.7,.,.,.,.,.
O=C(Nc1ccccc1)N1CCCN(c2ccc(C(F)(F)F)cn2)CC1,-65.9*,.,11.2µM*,.,6.8%,?
COc1ccc(/C=N/Nc2cc(N3CCOCC3)ncn2)c(OC)c1,8.6,.,5.8%,.,19.5%,-11.9%
COC(=O)c1scc(-c2ccc(C)cc2)c1S(=O)(=O)Nc1cccc(C(F)(F)F)c1,-0.2,-0.2%,.,-8.7%,.,-5.7%
CCCn1nc([N+](=O)[O-])c(C(C#N)c2nc3ccccc3o2)c(Cl)c1=O (stereo not drawn),-14.9,-19.8%,-7.3%,i,1.4%,0.0%
COc1ccccc1CNC(=O)c1nn(C)c2c1CS(=O)(=O)c1ccccc1-2,+,-8.8%,-12.6%,-13.9%,-5.8%,-9.8%
Cc1ccc(Cl)cc1NC(=O)Nc1nnc(N(C)Cc2ccccc2)s1,18.6,-21.6%,.,-28.0%,.,-9.8%
CCOc1cc2[nH]c(=S)n(Cc3ccc(C(=O)NCCCN4CCOCC4)cc3)c(=O)c2cc1OCC,-29.3,0.0%[7.34 µM],9.2%,4.9%[7.34 µM],13.4%,-7.1%
CC1CCc2nc3ccccc3c(C(=O)OCC(=O)NC3CCS(=O)(=O)C3)c2C1 (stereo not drawn),-16.6,-8.9%,10µM*,-16.6%,-20.2%,-10.4%
Cc1ccc(C(=O)c2c3ccc([N+](=O)[O-])cc3[n+]([O-])n2CCCC(N)=O)cc1,-18.5,?,10µM*,?,.,15.8%
CCCCC(=O)Nc1ccc(C(N)=O)cc1,38.6,.,28.5%,.,9.2%,20.2%
CC(C)c1nn2c(=O)cc(COC(=O)c3ccc(NC(=O)c4ccccc4Cl)cc3)nc2s1,-19.1,-8.1%,.,-17.4%,.,?
COc1ccc(N=C2C(=O)N3c4c(cccc42)C(C)=CC3(C)C)cc1,-62.6*,-4.2%,?,i,-25.6%,?
CCOc1ccc(-n2cc(-c3ccccc3)c3c(N4CCN(c5ccccc5OC)CC4)ncnc32)cc1,-34.3,-14.4%,.,-21.2%,.,-11.8%
Cc1cc(-n2c(C)cc(C(=O)CSc3nncn3C)c2C)no1,-24.4,-14.9%,?,i,.,15.3%
C=CCNc1ncnc2c1[nH]c1ccc(Cl)cc12,-96.9*,?,?,?,-2.9%,?
CCN(CC)S(=O)(=O)c1cccc(NC(=O)Nc2cccc(C(F)(F)F)c2)c1,.,.,2µM*,.,-1.9%,17.8µM*
O=C(Nc1cc(Cl)ccn1)C1CCN(S(=O)(=O)c2cccs2)CC1,-73.2*,?,?,?,1.0%,?
O=C(Nc1ccc2nc(-c3ccco3)c(-c3ccco3)nc2c1)NC1CC1,.,-14.1%,?,-23.1%,?,23.7%
COc1cc(OC)cc(C(=O)Nc2ccccc2-c2nnn(CC(=O)Nc3cc(C)on3)n2)c1,-62.7*,1.4%,-22.3%,-9.7%,9.1%,?
CCOc1ccc(N(CC(=O)Nc2ccccc2C)S(=O)(=O)c2c(C)noc2C)cc1,-69.5*,-21.3%,-25.7%,-2.9%,-4.3%,-21.4%
COC(=O)c1c(-c2ccc(C)cc2)csc1NC(=O)c1c(-c2ccccc2)noc1C,-70.6*,.,7.0%,.,0.5%,.
CCOC(=O)C1=CCN(Cc2ccccc2)CC1,-12.0,-4.9%,4.9%,i,?,3.0%
Nc1ccc(-c2nc3c(Cl)cc(N)cc3[nH]2)cc1,?,-12.6%,?,-9.6%,-17.1%,3.98µM*
